Some of the results follow. Records with an inconclusive call do not appear. Active and inactive are the calls of the source. Calls come from the whole dose curve; as a rule, active = well fitted curve in the direction sought with a large enough effect; inconclusive = small, poorly fitted or top-dose-only effect, or effect the other way, or another doubt; inactive = no such curve, though single readings can be large or run the other way.

A short description of the assay: Confirmation Concentration-Response Assay for Agonists of the Thyroid Stimulating Hormone Receptor: Activators of Intracellular cAMP Concentrations in Parental HEK 293. The note with it: parental HEK293 CNG biosensor, cAMP membrane potential fluorescence; series mostly up to 32.9 µM. The source says:
NIH Chemical Genomics Center [NCGC] NIH Molecular Libraries Screening Centers Network [MLSCN] MLSCN Grant: 1 X01 MH080680-01 PI Name: Dr. Marvin Gershengorn NCGC Assay Overview: This cell based assay utilized a cyclic nucleotide gated ion channel (CNG) as a biosensor for cAMP induction. HEK 293 cells stably expressing the modified CNG were purchased from BD biosciences (http://www.atto.com/products/actone/features_benefits.shtml) . Stimulation of cAMP production causes the CNG to open and subsequent membrane depolarization to occur. A fluorescent membrane potential dye (BD biosciences) was utilized to detect cAMP stimulation in cells. The cells were maintained in DMEM medium (Invitrogen) containing 10 % FBS (Hyclone), 100 units/ml Penicillin, 100 ug/ml Streptomycin (Invitrogen), and 250 ug/ml Geneticin (Invitrogen) and 1 ug/ml Puromycin (Invitrogen) at 37C in 5% CO2. This assay was used as a counterscreen to "Confirmation Concentration-Response Assay for Agonists of the Thyroid Stimulating Hormone Receptor", to control for compounds signaling through endogenous receptors and other targets of HEK 293 cells.
NCGC Assay Protocol Summary: High Throughput Screening. Freshly passaged cells were dispensed into 1536-well assay plates at 4 ul/well in DMEM containing phenol red (Invitrogen), 10% FCS (Hyclone), and 100 units/ml Penicillin, 100 ug/ml Streptomycin (Invitrogen) and incubated at 37 C with 5% CO2 for 20 to 36 hrs before the robotic screening. The screen was initiated by addition of 4 ul/well membrane potential dye containing 100 uM RO 20-1724 (Sigma Aldrich), followed by 60 min incubation at room temperature to allow for dye equilibration across the cell membrane. 23 nl/well compound or control was then added to the assay plates, which were incubated for additional 30 min before reading a Envision fluorescence plate reader (Perkin Elmer) in bottom-read mode for fluorescence intensity (emission at 590 nm). Keywords: cAMP, CNG Ion Channel, quantitative high throughput screening, qHTS, HTS, probe identification, CNG, cAMP, cyclic nucleotide gated ion channel PubChem
With `CCOC(=O)CSc1nnc(NC(=O)c2cccc(S(=O)(=O)N3CCCCC3)c2)s1`, the result was inactive. For `O=C(COC(=O)C12CC3CC(CC(C3)C1)C2)NCc1ccco1` the value was “inactive”; for `CCOC(=O)c1cnc(-n2nc(C)cc2C)nc1-n1nc(C)cc1C`, “inactive”. For `C=CCn1c(COc2ccccc2F)nnc1SCC(=O)N1CC(=O)Nc2ccccc21` the value was “inactive”; for `Cc1ccc(Nc2nc(CSc3nnnn3-c3ccccc3)cc(=O)[nH]2)cc1`, “inactive”.

`O=C(CN1C(=O)NC2(CCCCC2)C1=O)NCCC1=CCCCC1`: the outcome was inactive.

The values above are taken from PubChem BioAssay AID953 (National Center for Advancing Translational Sciences (NCATS), 2007).
